# Experimental data published in PubChem BioAssay (Tox21).
# Results filed as inconclusive are left out. A call without a number means that no potency is given here. The source made the active and inactive calls. The call rests on the fitted dose curve.
# Test: p53 small molecule agonists, cell-based qHTS assay with rat liver microsomes (AID 1963578)
# Settings: HCT-116 p53RE-bla, beta-lactamase ratio, 16 h; series mostly up to 66 µM
# How it was run: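 Each plate received p53RE-bla cells, then compound, then rat liver microsomes and NADPH (both 0.5 mg/mL final). Plates were held 16 h at 37 C, and beta-lactamase activity was detected with LiveBLAzer over 2 h.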
# Potency means the concentration at half of the fitted maximal effect.
row,SMILES,Potency
1,CNCc1cc(F)ccc1Oc1ccc(Cl)c(Cl)c1,inactive
2,CC(C)(C)c1cc(/C=C2\SC(=N)NC2=O)cc(C(C)(C)C)c1O,inactive
3,CN(C)CCN(Cc1ccccc1)c1ccccn1,inactive
4,O=c1[nH]c(=O)n([C@H]2C[C@H](O)[C@@H](CO)O2)cc1F,inactive
5,O=S(=O)(Oc1ccc(Cl)cc1)c1ccccc1,inactive
6,CCc1ncc(C)[nH]1,inactive
7,O=C1CCCc2c1cc1ccc3cccc4ccc2c1c34,inactive
8,CC(C)(C)CC(C)(C)c1ccccc1O,inactive
9,CCCCC/C=C\C/C=C\CCCCCCCC(=O)NC(C)c1ccccc1 (stereo not given),inactive
10,Oc1ccc2c(c1)-c1ccccc1C2,inactive
11,CSC(=O)c1cccc2nnsc12,inactive
12,CCC[C@@H]1C[C@@H](C(=O)N[C@@H]([C@H]2O[C@H](SC)[C@H](O)[C@@H](O)[C@H]2O)[C@@H](C)O)N(C)C1,inactive
13,CCCCCCCCCCCCCCCCCCNC(=O)OC1CCN(C(=O)OC[C@H](COC(=O)N(Cc2cccc[n+]2CC)C(=O)c2ccccc2OC)OC)CC1,inactive
14,CC(=O)/C=C/C=C1/C2CCC(C2)C1(C)C (stereo not given),inactive
15,Cc1c(-c2ccccc2)oc2c(C(=O)OCCN3CCCCC3)cccc2c1=O,inactive
16,CCN(Cc1cccnc1)C(=O)c1cccc(Cl)c1[C@]1(C)C(=O)N(Cc2ccc(OC)cc2OC)c2ccc(Cl)cc21,inactive
17,COc1cc(-c2ccc(=O)[nH]n2)ccc1OC(F)F,inactive
18,CCCCCCCCCCCCN1CCCCCC1=O,inactive
19,COc1ccc(S(=O)(=O)Nc2nnc(CC(C)C)s2)cc1,inactive
20,NC(=O)N1C(=O)C(C(=O)c2cc(Cl)cs2)c2cc(F)c(Cl)cc21 (stereo not given),inactive

row,SMILES,Potency
1,O=C(O)c1c2ccccc2cc2ccccc12,inactive
2,Cc1cc(NC(=O)C(=O)O)cc(C)c1Oc1ccc(O)c2c1CCC2,inactive
3,CCOC(=O)C1=C(C)NC(C)=C(C(=O)OCC)C1c1ccccc1/C=C/C(=O)OC(C)(C)C,19.9 µM (active)
4,Cc1oc(-c2ccccc2)nc1CCOc1cccc2c1ccn2CCC(=O)O,inactive
5,O=C(CCCN1CCN(c2ccc(F)cc2)CC1)NC1c2ccccc2CSc2ccccc21 (stereo not given),inactive
6,COc1ccc(/C=C/c2cc(OC)cc(=O)o2)cc1,inactive
7,CCCNC(C)C(=O)Nc1c(C)csc1C(=O)OC (stereo not given),inactive
8,OCCCS,inactive
9,O=C(O)COc1ccc2ccccc2c1,inactive
10,OCCCCCO,inactive
11,CC(=O)OCC(=O)[C@@]1(O)[C@H](OC(C)=O)C[C@H]2[C@@H]3CCC4=CC(=O)C=C[C@]4(C)[C@@]3(F)[C@@H](O)C[C@@]21C,inactive
12,NS(=O)(=O)c1ccc(C(=O)O)cc1,inactive
13,O=C(O)C1(C(=O)Nc2ccc(Cl)cc2Cl)CC1,inactive
14,CC1=CC(C)C(C=O)C(C)C1 (stereo not given),inactive
15,ClCCOCCOCCCl,inactive
16,CCc1c2c(nc3ccc(OC(=O)N4CCC(N5CCCCC5)CC4)cc13)-c1cc3c(c(=O)n1C2)COC(=O)[C@]3(O)CC,0.0178 µM (active)
17,CC(COc1ccccc1)NN (stereo not given),inactive
18,CCCCNC(=O)NCCCC,inactive
19,CCOc1ccccc1OCC1CNCCO1 (stereo not given),inactive
20,Cc1coc2ccccc2c1=O,inactive

# Test: p53 small molecule agonists, cell-based qHTS assay with human liver microsomes: qHTS cell viability counter screen (AID 1963579); further: nearly all actives have a fitted effect of over 45% in size
# Settings: p53RE-bla HCT-116 viability, ATP luminescence, 16 h, HLM; series mostly up to 66 µM
# How it was run: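 Tox21 library compounds, delivered from DMSO stocks, were tested on p53RE-bla cells together with 0.5 mg/mL human liver microsomes and 0.5 mg/mL NADPH (final) over 16 h at 37 C; CellTiter-Glo luminescence served as the cytotoxicity measure.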
row,SMILES,Potency
1,CNCc1cc(F)ccc1Oc1ccc(Cl)c(Cl)c1,inactive
2,CC(C)(C)c1cc(/C=C2\SC(=N)NC2=O)cc(C(C)(C)C)c1O,inactive
3,CN(C)CCN(Cc1ccccc1)c1ccccn1,inactive
4,O=c1[nH]c(=O)n([C@H]2C[C@H](O)[C@@H](CO)O2)cc1F,inactive
5,O=S(=O)(Oc1ccc(Cl)cc1)c1ccccc1,inactive
6,CCc1ncc(C)[nH]1,inactive
7,O=C1CCCc2c1cc1ccc3cccc4ccc2c1c34,inactive
8,CC(C)(C)CC(C)(C)c1ccccc1O,41 µM (active)
9,CCCCC/C=C\C/C=C\CCCCCCCC(=O)NC(C)c1ccccc1 (stereo not given),inactive
10,Oc1ccc2c(c1)-c1ccccc1C2,inactive
11,CSC(=O)c1cccc2nnsc12,inactive
12,CCC[C@@H]1C[C@@H](C(=O)N[C@@H]([C@H]2O[C@H](SC)[C@H](O)[C@@H](O)[C@H]2O)[C@@H](C)O)N(C)C1,inactive
13,CCCCCCCCCCCCCCCCCCNC(=O)OC1CCN(C(=O)OC[C@H](COC(=O)N(Cc2cccc[n+]2CC)C(=O)c2ccccc2OC)OC)CC1,inactive
14,CC(=O)/C=C/C=C1/C2CCC(C2)C1(C)C (stereo not given),inactive
15,Cc1c(-c2ccccc2)oc2c(C(=O)OCCN3CCCCC3)cccc2c1=O,inactive
16,CCN(Cc1cccnc1)C(=O)c1cccc(Cl)c1[C@]1(C)C(=O)N(Cc2ccc(OC)cc2OC)c2ccc(Cl)cc21,inactive
17,COc1cc(-c2ccc(=O)[nH]n2)ccc1OC(F)F,inactive
18,CCCCCCCCCCCCN1CCCCCC1=O,inactive
19,COc1ccc(S(=O)(=O)Nc2nnc(CC(C)C)s2)cc1,inactive
20,NC(=O)N1C(=O)C(C(=O)c2cc(Cl)cs2)c2cc(F)c(Cl)cc21 (stereo not given),inactive

row,SMILES,Potency
1,O=C(O)c1c2ccccc2cc2ccccc12,inactive
2,Cc1cc(NC(=O)C(=O)O)cc(C)c1Oc1ccc(O)c2c1CCC2,inactive
3,CCOC(=O)C1=C(C)NC(C)=C(C(=O)OCC)C1c1ccccc1/C=C/C(=O)OC(C)(C)C,inactive
4,Cc1oc(-c2ccccc2)nc1CCOc1cccc2c1ccn2CCC(=O)O,inactive
5,O=C(CCCN1CCN(c2ccc(F)cc2)CC1)NC1c2ccccc2CSc2ccccc21 (stereo not given),inactive
6,COc1ccc(/C=C/c2cc(OC)cc(=O)o2)cc1,inactive
7,CCCNC(C)C(=O)Nc1c(C)csc1C(=O)OC (stereo not given),inactive
8,OCCCS,inactive
9,O=C(O)COc1ccc2ccccc2c1,inactive
10,OCCCCCO,inactive
11,CC(=O)OCC(=O)[C@@]1(O)[C@H](OC(C)=O)C[C@H]2[C@@H]3CCC4=CC(=O)C=C[C@]4(C)[C@@]3(F)[C@@H](O)C[C@@]21C,inactive
12,NS(=O)(=O)c1ccc(C(=O)O)cc1,inactive
13,O=C(O)C1(C(=O)Nc2ccc(Cl)cc2Cl)CC1,inactive
14,CC1=CC(C)C(C=O)C(C)C1 (stereo not given),inactive
15,ClCCOCCOCCCl,inactive
16,CCc1c2c(nc3ccc(OC(=O)N4CCC(N5CCCCC5)CC4)cc13)-c1cc3c(c(=O)n1C2)COC(=O)[C@]3(O)CC,inactive
17,CC(COc1ccccc1)NN (stereo not given),inactive
18,CCCCNC(=O)NCCCC,inactive
19,CCOc1ccccc1OCC1CNCCO1 (stereo not given),inactive
20,Cc1coc2ccccc2c1=O,inactive
